According to the supplement of paper PMC6411743:
± gives the standard deviation of the averaged measurements. Targets with the largest changes are over-represented here; the source holds about 5,400 in all.

compound: Nc1nc2c(ncn2[C@@H]2O[C@H](COP(=O)(O)OP(=O)(O)OP(=O)(O)O)[C@@H](O)[C@H]2O)c(=O)[nH]1 [guanosine triphosphate]; test: NP40-soluble protein abundance relative to vehicle (solubility fold change) (ratio); higher = more soluble protein in presence of GTP; details: concentration: 0.1mM
In short: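 Jurkat crude lysate (Dounce-homogenised) was treated with eight concentrations from 0.1 to 10 mM for 10 min at room temperature, then 3 min at 37 °C. It was solubilised with 0.8% NP40 and benzonase (60 min, 4 °C) and ultracentrifuged, and the supernatant was TMT-labelled for LC-MS/MS. Intensities were vsn-normalised, and the value is the fold change against the NP40-processed vehicle per replicate, from three independent experiments.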

Sequence of UniProt Q14974 (Q14974 whole entry): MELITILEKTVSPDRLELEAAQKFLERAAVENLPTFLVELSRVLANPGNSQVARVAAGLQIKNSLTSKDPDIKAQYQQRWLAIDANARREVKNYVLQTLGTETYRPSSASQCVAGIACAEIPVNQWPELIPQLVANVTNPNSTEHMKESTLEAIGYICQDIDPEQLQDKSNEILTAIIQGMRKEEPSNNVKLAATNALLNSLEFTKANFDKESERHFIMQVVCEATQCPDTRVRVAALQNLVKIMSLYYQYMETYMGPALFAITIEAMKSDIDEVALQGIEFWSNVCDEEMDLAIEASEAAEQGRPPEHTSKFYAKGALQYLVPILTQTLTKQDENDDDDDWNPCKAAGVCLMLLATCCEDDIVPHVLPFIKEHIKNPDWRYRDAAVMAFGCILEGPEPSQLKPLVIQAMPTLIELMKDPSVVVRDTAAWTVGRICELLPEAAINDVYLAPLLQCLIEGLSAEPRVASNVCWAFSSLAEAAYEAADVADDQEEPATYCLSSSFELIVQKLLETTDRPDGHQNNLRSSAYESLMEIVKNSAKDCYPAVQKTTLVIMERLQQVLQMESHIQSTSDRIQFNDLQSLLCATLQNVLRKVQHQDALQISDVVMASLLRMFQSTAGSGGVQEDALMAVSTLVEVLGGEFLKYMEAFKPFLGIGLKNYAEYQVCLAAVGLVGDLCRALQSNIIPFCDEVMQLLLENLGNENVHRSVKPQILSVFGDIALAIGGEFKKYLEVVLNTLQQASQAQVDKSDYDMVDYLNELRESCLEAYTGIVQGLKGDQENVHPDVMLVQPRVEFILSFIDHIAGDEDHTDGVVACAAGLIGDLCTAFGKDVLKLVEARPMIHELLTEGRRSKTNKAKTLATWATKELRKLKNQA
Sequence of UniProt Q13200 (Q13200 whole entry): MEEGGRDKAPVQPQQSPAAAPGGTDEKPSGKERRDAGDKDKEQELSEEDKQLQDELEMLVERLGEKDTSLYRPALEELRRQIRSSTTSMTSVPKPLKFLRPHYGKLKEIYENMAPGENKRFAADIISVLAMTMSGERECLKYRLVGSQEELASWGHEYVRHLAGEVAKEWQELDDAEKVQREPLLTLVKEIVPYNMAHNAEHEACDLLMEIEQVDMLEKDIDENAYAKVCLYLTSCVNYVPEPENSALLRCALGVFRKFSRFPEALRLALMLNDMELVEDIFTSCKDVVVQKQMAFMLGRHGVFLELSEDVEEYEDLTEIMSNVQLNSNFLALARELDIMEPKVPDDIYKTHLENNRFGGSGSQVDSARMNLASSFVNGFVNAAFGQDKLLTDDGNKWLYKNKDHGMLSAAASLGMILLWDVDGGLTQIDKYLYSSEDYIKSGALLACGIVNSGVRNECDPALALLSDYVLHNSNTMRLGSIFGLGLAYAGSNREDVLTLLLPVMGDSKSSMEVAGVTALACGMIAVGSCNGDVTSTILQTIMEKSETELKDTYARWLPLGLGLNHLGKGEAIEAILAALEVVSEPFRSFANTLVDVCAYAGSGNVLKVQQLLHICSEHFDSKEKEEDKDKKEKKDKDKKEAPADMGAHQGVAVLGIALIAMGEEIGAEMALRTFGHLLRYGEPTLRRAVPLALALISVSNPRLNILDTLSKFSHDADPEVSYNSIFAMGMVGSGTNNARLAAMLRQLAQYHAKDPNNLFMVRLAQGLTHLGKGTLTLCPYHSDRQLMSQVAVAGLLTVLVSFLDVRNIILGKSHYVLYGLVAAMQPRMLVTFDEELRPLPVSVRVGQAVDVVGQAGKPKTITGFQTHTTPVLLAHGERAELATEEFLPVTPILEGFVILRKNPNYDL
Sequence of UniProt Q8NB16 (Q8NB16 whole entry): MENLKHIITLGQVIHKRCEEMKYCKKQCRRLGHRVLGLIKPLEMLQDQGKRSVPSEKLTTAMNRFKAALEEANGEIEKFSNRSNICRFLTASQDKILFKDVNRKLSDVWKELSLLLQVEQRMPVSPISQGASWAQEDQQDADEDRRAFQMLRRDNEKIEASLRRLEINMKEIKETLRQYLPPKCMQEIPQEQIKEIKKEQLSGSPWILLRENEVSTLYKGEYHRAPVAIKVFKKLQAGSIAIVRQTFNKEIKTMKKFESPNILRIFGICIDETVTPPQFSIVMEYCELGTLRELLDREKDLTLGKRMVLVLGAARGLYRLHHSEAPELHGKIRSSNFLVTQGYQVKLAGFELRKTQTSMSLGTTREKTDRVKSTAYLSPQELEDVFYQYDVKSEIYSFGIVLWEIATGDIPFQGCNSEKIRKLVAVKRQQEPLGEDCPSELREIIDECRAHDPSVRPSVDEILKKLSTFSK
Sequence of UniProt Q14444 (Q14444 whole entry): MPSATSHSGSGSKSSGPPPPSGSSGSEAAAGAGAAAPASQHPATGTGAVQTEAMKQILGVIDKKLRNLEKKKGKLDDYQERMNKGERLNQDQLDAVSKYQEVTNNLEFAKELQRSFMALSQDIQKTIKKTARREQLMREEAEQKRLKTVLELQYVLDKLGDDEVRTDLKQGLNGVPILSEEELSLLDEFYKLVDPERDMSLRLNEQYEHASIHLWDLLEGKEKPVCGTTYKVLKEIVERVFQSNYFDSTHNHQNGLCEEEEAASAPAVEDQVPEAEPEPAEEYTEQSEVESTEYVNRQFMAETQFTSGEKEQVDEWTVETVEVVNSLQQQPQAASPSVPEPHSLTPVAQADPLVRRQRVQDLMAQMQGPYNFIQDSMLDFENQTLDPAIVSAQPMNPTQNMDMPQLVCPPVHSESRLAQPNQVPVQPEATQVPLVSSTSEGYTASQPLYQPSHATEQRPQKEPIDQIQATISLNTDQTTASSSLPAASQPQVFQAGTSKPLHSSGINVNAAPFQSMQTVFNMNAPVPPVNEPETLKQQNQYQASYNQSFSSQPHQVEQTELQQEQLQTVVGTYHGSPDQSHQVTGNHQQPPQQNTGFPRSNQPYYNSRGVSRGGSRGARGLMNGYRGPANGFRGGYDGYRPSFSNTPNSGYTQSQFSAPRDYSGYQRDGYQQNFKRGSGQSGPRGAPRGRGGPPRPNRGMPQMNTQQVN
Sequence of UniProt Q63HQ0 (Q63HQ0 whole entry): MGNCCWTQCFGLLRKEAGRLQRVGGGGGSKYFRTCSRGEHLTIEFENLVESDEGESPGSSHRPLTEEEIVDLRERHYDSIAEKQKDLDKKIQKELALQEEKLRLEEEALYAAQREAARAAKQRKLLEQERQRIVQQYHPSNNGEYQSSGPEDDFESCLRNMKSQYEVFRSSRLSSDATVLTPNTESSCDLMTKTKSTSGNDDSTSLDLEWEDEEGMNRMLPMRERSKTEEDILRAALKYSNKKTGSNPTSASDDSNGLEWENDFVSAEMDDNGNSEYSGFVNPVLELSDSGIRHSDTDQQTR
Sequence of UniProt Q86W42 (Q86W42 whole entry): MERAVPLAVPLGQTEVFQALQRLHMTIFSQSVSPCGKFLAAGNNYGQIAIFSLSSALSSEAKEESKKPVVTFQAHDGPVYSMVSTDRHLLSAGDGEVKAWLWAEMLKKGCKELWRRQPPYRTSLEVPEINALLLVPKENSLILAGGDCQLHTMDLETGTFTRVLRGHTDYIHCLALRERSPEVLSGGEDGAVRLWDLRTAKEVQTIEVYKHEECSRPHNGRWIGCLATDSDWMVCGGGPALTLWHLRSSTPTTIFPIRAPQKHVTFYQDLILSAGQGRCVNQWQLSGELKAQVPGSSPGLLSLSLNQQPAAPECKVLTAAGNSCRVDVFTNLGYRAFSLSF
Sequence of UniProt Q6I9Y2 (Q6I9Y2 whole entry): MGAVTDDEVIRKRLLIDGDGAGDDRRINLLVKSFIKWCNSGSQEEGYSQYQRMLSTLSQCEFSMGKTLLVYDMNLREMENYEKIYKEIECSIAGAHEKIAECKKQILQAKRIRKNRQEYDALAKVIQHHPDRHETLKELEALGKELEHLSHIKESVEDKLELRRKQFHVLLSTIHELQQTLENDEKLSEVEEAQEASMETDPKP
Sequence of UniProt Q6IBS0 (Q6IBS0 whole entry): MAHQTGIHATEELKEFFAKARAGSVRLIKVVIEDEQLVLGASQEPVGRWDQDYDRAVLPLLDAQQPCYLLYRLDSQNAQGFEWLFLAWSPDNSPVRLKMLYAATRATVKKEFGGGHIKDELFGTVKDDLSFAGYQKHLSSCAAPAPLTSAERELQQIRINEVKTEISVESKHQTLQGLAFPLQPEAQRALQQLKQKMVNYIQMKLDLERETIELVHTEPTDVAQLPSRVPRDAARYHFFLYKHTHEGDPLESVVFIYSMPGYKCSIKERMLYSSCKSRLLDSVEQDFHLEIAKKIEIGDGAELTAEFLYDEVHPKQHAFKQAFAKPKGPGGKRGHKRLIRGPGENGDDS
Sequence of UniProt Q8NC56 (Q8NC56 whole entry): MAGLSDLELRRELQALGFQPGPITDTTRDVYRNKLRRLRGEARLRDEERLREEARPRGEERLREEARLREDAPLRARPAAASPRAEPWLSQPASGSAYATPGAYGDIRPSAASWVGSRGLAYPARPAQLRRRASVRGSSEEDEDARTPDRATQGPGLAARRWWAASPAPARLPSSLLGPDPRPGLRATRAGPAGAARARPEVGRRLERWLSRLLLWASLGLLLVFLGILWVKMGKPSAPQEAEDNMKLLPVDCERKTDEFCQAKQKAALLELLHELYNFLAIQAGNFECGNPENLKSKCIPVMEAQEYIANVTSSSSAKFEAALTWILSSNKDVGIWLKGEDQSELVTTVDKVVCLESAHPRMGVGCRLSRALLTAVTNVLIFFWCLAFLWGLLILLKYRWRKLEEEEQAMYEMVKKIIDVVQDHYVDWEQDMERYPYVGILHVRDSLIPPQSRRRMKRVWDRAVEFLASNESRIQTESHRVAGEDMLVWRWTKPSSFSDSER
Sequence of UniProt Q86WR0 (Q86WR0 whole entry): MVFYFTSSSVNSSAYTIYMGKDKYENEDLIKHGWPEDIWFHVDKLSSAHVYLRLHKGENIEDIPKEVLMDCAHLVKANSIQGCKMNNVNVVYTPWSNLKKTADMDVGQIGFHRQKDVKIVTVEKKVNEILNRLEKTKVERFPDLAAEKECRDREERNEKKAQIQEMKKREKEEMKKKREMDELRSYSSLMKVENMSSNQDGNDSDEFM

Q: Which NP40-soluble protein abundance does the source give for UniProt P55072 here?
A: 0.982 ± 0.03

Q: With YRDC (UniProt Q86U90) as the target, how does the NP40-soluble protein abundance read?
A: 0.989 ± 0.041

Q: For “UniProt Q86U86|Q86U86-8|Q86U86-2|Q86U86-4|Q86U86-5|Q86U86-7|Q86U86-9”, which NP40-soluble protein abundance is on record?
A: 1.07 ± 0.048

Q: UniProt Q5K651|C9JKF1 was tested. Which NP40-soluble protein abundance did it give?
A: 1.04 ± 0.017

Q: UniProt Q7Z3B4|Q7Z3B4-3 was tested. Which NP40-soluble protein abundance did it give?
A: 1.02 ± 0.051

Q: For UniProt Q16630|Q16630-2, which NP40-soluble protein abundance is on record?
A: 1.16 ± 0.012

Q: AARS2 (UniProt Q5JTZ9) was tested. Which NP40-soluble protein abundance did it give?
A: 1.13 ± 0.043

Q: How did the NP40-soluble protein abundance turn out when UniProt Q10567|Q10567-2|Q10567-3 was run?
A: 0.918 ± 0.056

Q: With UniProt Q12872|Q12872-2 as the target, how does the NP40-soluble protein abundance read?
A: 0.979 ± 0.031

Q: PSMD2 (UniProt Q13200) was tested. Which NP40-soluble protein abundance did it give?
A: 1.03 ± 0.077

Q: Which NP40-soluble protein abundance does the source give for UniProt Q86Y37|Q86Y37-4 here?
A: 0.963 ± 0.063

Q: UniProt Q16864|Q16864-2 was tested. Which NP40-soluble protein abundance did it give?
A: 0.906 ± 0.02

Q: How did the NP40-soluble protein abundance turn out when LEMD2 (UniProt Q8NC56) was run?
A: 1.09 ± 0.04

Q: How did the NP40-soluble protein abundance turn out when “UniProt Q13428|Q13428-3|Q13428-4|Q13428-7” was run?
A: 0.975 ± 0.096

Q: How did the NP40-soluble protein abundance turn out when DHX9 (UniProt Q08211) was run?
A: 1.03 ± 0.088

Q: Which NP40-soluble protein abundance does the source give for THOC7 (UniProt Q6I9Y2) here?
A: 0.999 ± 0.13

Q: DDX1 (UniProt Q92499) was tested. Which NP40-soluble protein abundance did it give?
A: 1.02 ± 0.024

Q: How did the NP40-soluble protein abundance turn out when EDC4 (UniProt Q6P2E9) was run?
A: 0.984 ± 0.029

Q: For P86790|P86791 (UniProt P86791+P86790), which NP40-soluble protein abundance is on record?
A: 1.06 ± 0.015

Q: Which NP40-soluble protein abundance does the source give for RAB8A (UniProt P61006) here?
A: 0.928 ± 0.03

Q: MBLAC2 (UniProt Q68D91) was tested. Which NP40-soluble protein abundance did it give?
A: 1.09 ± 0.12

Q: SNW1 (UniProt Q13573) was tested. Which NP40-soluble protein abundance did it give?
A: 0.96 ± 0.049

Q: For UniProt Q13427|E9PG73, which NP40-soluble protein abundance is on record?
A: 0.978 ± 0.092

Q: How did the NP40-soluble protein abundance turn out when UniProt Q63HQ0 was run?
A: 0.923 ± 0.075

Q: How did the NP40-soluble protein abundance turn out when MLKL (UniProt Q8NB16) was run?
A: 0.98 ± 0.044

Q: Which NP40-soluble protein abundance does the source give for UniProt P62277 here?
A: 0.945 ± 0.11

Q: Which NP40-soluble protein abundance does the source give for EXOSC7 (UniProt Q15024) here?
A: 1.09 ± 0.084

Q: CCDC25 (UniProt Q86WR0) was tested. Which NP40-soluble protein abundance did it give?
A: 0.954 ± 0.079

Q: For UniProt P60228, which NP40-soluble protein abundance is on record?
A: 1.09 ± 0.046

Q: With UniProt Q86W42|Q86W42-2 as the target, how does the NP40-soluble protein abundance read?
A: 1.21 ± 0.14

Q: For “UniProt Q6UXH1|Q6UXH1-4|Q6UXH1-5|Q6UXH1-6”, which NP40-soluble protein abundance is on record?
A: 0.968 ± 0.018

Q: UniProt Q14103-3|D6RF44|Q14103-4 was tested. Which NP40-soluble protein abundance did it give?
A: 0.913 ± 0.097

Q: MTM1 (UniProt Q13496) was tested. Which NP40-soluble protein abundance did it give?
A: 1.01 ± 0.078

Q: UniProt Q7KZN9|Q7KZN9-2 was tested. Which NP40-soluble protein abundance did it give?
A: 1.07 ± 0.024

Q: Which NP40-soluble protein abundance does the source give for KPNB1 (UniProt Q14974) here?
A: 0.986 ± 0.053

Q: RDH11 (UniProt Q8TC12) was tested. Which NP40-soluble protein abundance did it give?
A: 1 ± 0.014

Q: How did the NP40-soluble protein abundance turn out when TWF2 (UniProt Q6IBS0) was run?
A: 1.02 ± 0.035

Q: How did the NP40-soluble protein abundance turn out when PDCD6IP (UniProt Q8WUM4) was run?
A: 0.945 ± 0.046

Q: UniProt Q14444|Q14444-2 was tested. Which NP40-soluble protein abundance did it give?
A: 0.95 ± 0.057
